From PubChem BioAssay (NCATS)
Where “and” joins values, the source holds several entries; their conditions need not be identical. Equal values may be shown once. Records with an inconclusive call do not appear. Some compounds were tested as several samples or in several runs, with calls that do not always agree. Calls of active or inactive are those of the source. Unless noted, calls follow the shape of the dose curve; as a rule, active = well fitted curve in the direction sought with a large enough effect; inconclusive = small, poorly fitted or top-dose-only effect, or another doubt; inactive = no such curve, though single readings can be large; an effect the other way counts as inactive or inconclusive.

Columns and labels:
[1] = system: UISO; experiment: qHTS assay to identify novel small-molecules to repurpose for Merkel cell carcinoma treatment (AID 1296009); conditions: MCC and control cell lines, CellTiter-Glo viability, 72 h; series mostly up to 46 µM; also: nearly all actives have a fitted effect of over 60% in size; also: potency is read from the fitted curve at half-maximal effect
Procedure, shortened: (§1)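 72 hr, 37 degree celsius; NPC 8-pt / MIPE 11-pt dose response; compound pinned in DMSO; CellTiter-Glo, 10 min RT, luminescence; normalized to no-cell and DMSO controls.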

[2] = system: WaGa; experiment: as above; conditions: MCC and control cell lines, CellTiter-Glo viability, 72 h; series mostly up to 46 µM
Procedure, shortened: as §1

[3] = system: C33A; experiment: Primary qHTS to identify gynecologic anti-cancer compounds using libraries of approved drugs and bioactive compounds (AID 1345084); conditions: Gynecologic cancer cell panel viability, ATPlite luminescence, 48 h; series mostly up to 57.5 µM; also: nearly all actives have a fitted effect of over 55% in size; also: potency is read from the fitted curve at half-maximal effect
Procedure, shortened: (§2)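 48 h compound exposure at 37 C, 5% CO2; five-point qHTS. ATPlite luminescence readout of cell ATP.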

[4] = system: CAOV3; experiment: as above; conditions: Gynecologic cancer cell panel viability, ATPlite luminescence, 48 h; series mostly up to 57.5 µM
Procedure, shortened: as §2

[5] = system: Es-2; experiment: as above; conditions: Gynecologic cancer cell panel viability, ATPlite luminescence, 48 h; series mostly up to 57.5 µM
Procedure, shortened: as §2

[6] = system: Hek293T; experiment: as above; conditions: Gynecologic cancer cell panel viability, ATPlite luminescence, 48 h, control line for the selectivity index; series mostly up to 57.5 µM
Procedure, shortened: as §2

[7] = system: OV90; experiment: as above; conditions: Gynecologic cancer cell panel viability, ATPlite luminescence, 48 h; series mostly up to 57.5 µM
Procedure, shortened: as §2

[8] = system: Tov-21-G; experiment: as above; conditions: Gynecologic cancer cell panel viability, ATPlite luminescence, 48 h; series mostly up to 57.5 µM
Procedure, shortened: as §2

[9] = Drug repurposing screens with cells derived from glioblastoma tumor samples (AID 1345199); conditions: GBM patient neurospheres viability, ATP luminescence, 48 h; also: nearly all actives have a fitted effect of over 40% in size; also: potency is read from the fitted curve at half-maximal effect; as to activity, negative = cell killing: % is scaled to controls: 0 for no effect and ±100 for the full control effect
Procedure, shortened: (§3)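 Four patient lines of CD133+ GBM neurospheres were screened at several concentrations; hits were retested in those lines plus three slower-growing GBM lines, using 48-hour treatment and ATP-based viability.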

[10] = system: astro; experiment: as above; conditions: viability, ATP luminescence, 48 h; series mostly up to 45.9 µM
Procedure, shortened: as §3

[11] = target: Nuclear receptor subfamily 1 group I member 2 (Rattus norvegicus) (UniProt Q9R1A7); experiment: qHTS assay for small molecule activators of the rat pregnane X receptor (rPXR) signaling pathway (AID 651751; call rule not given here; also: 0% is about no effect); conditions: rPXR reporter cells, luciferase (One-Glo), 24 h
[12] = system: CASKI; experiment: Primary qHTS to identify gynecologic anti-cancer compounds using libraries of approved drugs and bioactive compounds (AID 1345084); conditions: Gynecologic cancer cell panel viability, ATPlite luminescence, 48 h; series mostly up to 57.5 µM; also: nearly all actives have a fitted effect of over 55% in size; also: potency is read from the fitted curve at half-maximal effect
Procedure, shortened: as §2

[13] = system: HeLa; experiment: as above; conditions: Gynecologic cancer cell panel viability, ATPlite luminescence, 48 h; series mostly up to 57.5 µM
Procedure, shortened: as §2

[14] = system: JEG-3; experiment: as above; conditions: Gynecologic cancer cell panel viability, ATPlite luminescence, 48 h; series mostly up to 57.5 µM
Procedure, shortened: as §2

[15] = system: PA-1; experiment: as above; conditions: Gynecologic cancer cell panel viability, ATPlite luminescence, 48 h; series mostly up to 57.5 µM
Procedure, shortened: as §2

[16] = system: SKOV3; experiment: as above; conditions: Gynecologic cancer cell panel viability, ATPlite luminescence, 48 h; series mostly up to 57.5 µM
Procedure, shortened: as §2

[17] = system: Tov112D; experiment: as above; conditions: Gynecologic cancer cell panel viability, ATPlite luminescence, 48 h; series mostly up to 57.5 µM
Procedure, shortened: as §2

[18] = system: NIH3T3; experiment: qHTS assay to identify novel small-molecules to repurpose for Merkel cell carcinoma treatment (AID 1296009); conditions: MCC and control cell lines, CellTiter-Glo viability, 72 h; series mostly up to 44.8 µM; also: nearly all actives have a fitted effect of over 60% in size; also: potency is read from the fitted curve at half-maximal effect
Procedure, shortened: as §1

[19] = qHTS assay for small molecule activators of the human pregnane X receptor (PXR) signaling pathway (AID 720659; call rule not given here; also: 0% is about no effect)
[20] = at 46.1 µM (top of the series), tumour line C
[21] = at 45.9 µM (top of the series), tumour line B
[22] = at 45.9 µM (top of the series), tumour line D
[23] = at 46 µM (top of the series), tumour line A

Nuclear receptor subfamily 1 group I member 2 (Rattus norvegicus), sequence (Q9R1A7 whole entry, looked up): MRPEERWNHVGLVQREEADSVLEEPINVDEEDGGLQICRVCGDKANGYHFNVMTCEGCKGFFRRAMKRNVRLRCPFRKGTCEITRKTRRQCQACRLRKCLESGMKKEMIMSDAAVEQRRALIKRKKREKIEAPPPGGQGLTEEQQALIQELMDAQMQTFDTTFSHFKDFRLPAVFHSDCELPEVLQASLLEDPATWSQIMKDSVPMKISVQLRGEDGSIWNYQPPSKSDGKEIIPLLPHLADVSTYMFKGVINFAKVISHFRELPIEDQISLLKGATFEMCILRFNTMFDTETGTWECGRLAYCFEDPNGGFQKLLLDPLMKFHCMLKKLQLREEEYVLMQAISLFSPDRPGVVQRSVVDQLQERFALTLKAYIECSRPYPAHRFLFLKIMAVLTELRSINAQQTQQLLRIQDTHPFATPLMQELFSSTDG

O=c1c(-c2ccc(O)cc2)coc2cc(O)cc(O)c12
inactive and 26.6 µM (active): Potency [2]
inactive: Potency [1] | Potency [3] | Potency [4] | Potency [5] | Potency [6] | Potency [7] | activity, negative = cell killing [9, 20] -25.8% | max response [11] -0.208% and 4.35%
active: Potency [8] 3.98 µM | Potency [10] 10 µM

CN1C2CCC1CC(OC(=O)C(CO)c1ccccc1)C2 (configuration not stated)
inactive: Potency [1] | Potency [2]

CC(C)NCC(O)COc1ccc(CCOCC2CC2)cc1 (configuration not stated)
active: Potency ([9]; tumour line A) 17.8 µM
inactive: Potency [1] | Potency [2] | Potency [3] | Potency [4] | Potency [12] | Potency [5] | Potency [13] | Potency [6] | Potency [14] | Potency [7] | Potency [15] | Potency [16] | Potency [8] | Potency [17] | activity, negative = cell killing [9, 21] -17.4% | activity, negative = cell killing [9, 22] -21.3% | activity, negative = cell killing [9, 20] -27.5% | Potency [10]

CC(C)C(=O)Nc1ccc([N+](=O)[O-])c(C(F)(F)F)c1
inactive: outcome [18] | Potency [1] | Potency [3] | Potency [12] | Potency [5] | Potency [13] | Potency [8] | Potency [17]

CC12CC3CC(C)(C1)CC(N)(C3)C2
inactive: Potency [1] | Potency [3] | Potency [12] | Potency [5] | Potency [13] | Potency [6] | Potency [14] | Potency [7] | Potency [15] | Potency [16] | Potency [8] | Potency [17] | activity, negative = cell killing [9, 21] 2.01% | activity, negative = cell killing [9, 22] -1.27% | activity, negative = cell killing [9, 23] 0.163% | activity, negative = cell killing [9, 20] 0.449%
3.72 µM (active) and inactive: Potency [2]

CCc1cccc2c3c([nH]c12)C(CC)(CC(=O)O)OCC3 (configuration not stated)
inactive: Potency [1] | Potency [2] | Potency [3] | Potency [4] | Potency [12] | Potency [5] | Potency [13] | Potency [6] | Potency [14] | Potency [7] | Potency [15] | Potency [16] | Potency [8] | Potency [17] | activity, negative = cell killing [9, 21] -7.67% | activity, negative = cell killing [9, 22] -2.3% | activity, negative = cell killing [9, 23] -23.8% | activity, negative = cell killing [9, 20] -25.9% | Potency [10]

CCCCc1oc2ccccc2c1C(=O)c1cc(I)c(OCCN(CC)CC)c(I)c1
inactive: Potency [1] | Potency [2] | Potency [3] | Potency [4] | Potency [12] | Potency [5] | Potency [13] | Potency [6] | Potency [14] | Potency [7] | Potency [15] | Potency [8] | Potency [17] | activity, negative = cell killing [9, 20] 2%
active: Potency ([9]; tumour line A) 7.08 µM | Potency ([9]; tumour line B) 25.1 µM | Potency ([9]; tumour line D) 11.2 µM | Potency [10] 28.2 µM and 20 µM

CS(=O)(=O)Nc1ccc([N+](=O)[O-])cc1Oc1ccccc1
inactive: Potency [1] | Potency [2] | Potency [3] | Potency [4] | Potency [12] | Potency [5] | Potency [13] | Potency [6] | Potency [14] | Potency [7] | Potency [15] | Potency [16] | Potency [8] | Potency [17] | activity, negative = cell killing ([9]; at 20 µM (top of the series), tumour line C) 19.5% | activity, negative = cell killing ([9]; at 21.2 µM (top of the series), tumour line B) -19.6% | activity, negative = cell killing ([9]; at 21.2 µM (top of the series), tumour line D) -29.6% | activity, negative = cell killing ([9]; at 21.3 µM (top of the series), tumour line A) -28.2% | Potency [10]

C[C@](N)(Cc1ccc(O)c(O)c1)C(=O)O
inactive: Potency [1] | Potency [2] | Potency [3] | Potency [4] | Potency [12] | Potency [5] | Potency [13] | Potency [6] | Potency [7] | Potency [15] | Potency [16] | Potency [8] | Potency [17] | activity, negative = cell killing [9, 21] -10.5% | activity, negative = cell killing [9, 22] -4.46% | activity, negative = cell killing [9, 20] 1.22% | Potency [10] | max response [11] -1.2% | outcome [19]

CCOC(=O)Nc1ccc(NCc2ccc(F)cc2)nc1N
inactive: outcome [18] | Potency [1] | Potency [12] | Potency [5] | Potency [13] | Potency [6] | Potency [14] | Potency [7] | Potency [15] | Potency [16] | Potency [8] | Potency [17] | activity, negative = cell killing [9, 21] -10.5% and -16.1% | activity, negative = cell killing [9, 22] -21.3% and 3.4% | activity, negative = cell killing [9, 20] 4.51%
21.1 µM (active) and inactive: Potency [2]
active: Potency ([9]; tumour line A) 10 µM

O=C1Cc2cc(CCN3CCN(c4nsc5ccccc45)CC3)c(Cl)cc2N1
inactive: outcome [18] | Potency [3] | Potency [12] | Potency [5] | Potency [13] | Potency [6] | Potency [14] | Potency [7] | Potency [15] | Potency [16] | Potency [8] | Potency [17] | activity, negative = cell killing [9, 21] -28.8% | activity, negative = cell killing [9, 22] -18.4% | activity, negative = cell killing [9, 20] -28.3% and -12.6%
15 µM (active) and inactive: Potency [1]
active: Potency ([9]; tumour line B) 17.8 µM | Potency ([9]; tumour line D) 12.6 µM
